Laboratory results from PubChem BioAssay.
Several values for one entry are separate records, joined by “and”; a condition that tells them apart may be missing. Equal values may be shown once. Activity calls are given as the source filed them.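 Rule for the calls, unless noted: active = mean inhibition above 46.68%, the untreated control wells mean plus 3 SD; inactive = the rest.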

Key:
[1] = molecular target: Nuclear receptor coactivator 3 (Homo sapiens) (UniProt Q9Y6Q9); assay: NCOA3 GAL4-fusion reporter inhibition – cell-based, luminescence, quadruplicate, confirmation (AID 588792;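 active = mean inhibition over 43.08%, the solvent-only control mean plus 3 SD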;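 note: 0% = DMSO treated cells and 100% = gossypol at 36 µM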); settings: HEK293 GAL4-SRC3 luciferase reporter, at 3.6 µM, active compounds read high
[2] = test system: transactivating tegument protein VP16 (Human herpesvirus 1), Gal4-VP16 luciferase reporter; assay: repression of VP16-driven luciferase reporter – cell-based, luminescence, high throughput, counter-screen for SRC3 inhibitor project (AID 588794; in the data active = inhibition above about 30%); settings: mammalian cells, at 3.6 µM, active compounds read high
[3] = molecular target: Nuclear receptor coactivator 1 (Homo sapiens) (UniProt Q15788); assay: NCOA1 GAL4-fusion reporter inhibition – cell-based, luminescence, quadruplicate, confirmation (AID 588820); settings: HEK293 GAL4-SRC1 luciferase reporter, at 3.6 µM, active compounds read high;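 note: 0% = DMSO wells and 100% = gossypol 36 µM treated wells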
[4] = repression of VP16-driven luciferase reporter – cell-based, luminescence, high throughput, counter-screen for SRC1 inhibitor project (AID 588824; in the data active = inhibition above about 25%); settings: cell-based VP16 transactivation luciferase luminescence; at 3.6 µM; active compounds read high
[5] = StAR promoter reporter inhibitors, counter-screen for LRH-1 inverse agonist project, cell-based, luminescence, high throughput (AID 651611; in the data active = inhibition above about 28%); settings: StAR promoter luciferase reporter counterscreen, at 3.6 µM, active compounds read high
[6] = molecular target: Nuclear receptor subfamily 5 group A member 2 (Homo sapiens) (UniProt O00482); assay: NR5A2 activity suppression in reporter cells – cell-based, luminescence, confirmation (AID 651613; in the data active = inhibition above about 42%;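 note: HEK293T cells co-transfected with LRH-1 and StAR promoter luciferase reporter; 0% = vehicle wells and 100% = parental cells lacking receptor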); settings: cell-based LRH-1 luciferase reporter, inverse agonism; at 3.6 µM; active compounds read high
[7] = molecular target: Steroidogenic factor 1 (Homo sapiens) (UniProt Q13285); assay: inverse agonism at SF1 nuclear receptor – cell-based, luminescence, high throughput, counter-screen for LRH-1 inverse agonist project (AID 651614; in the data active = inhibition above about 44%;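 note: cells cotransfected with StAR promoter reporter and SF1 expression vector; 0% = vehicle on cells with receptor and 100% = vehicle on cells lacking receptor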); settings: cell-based SF1 luciferase reporter, at 3.6 µM, active compounds read high
[8] = compounds suppressing VP16-driven luciferase signal – cell-based, luminescence, high throughput, counter-screen for LRH-1 inverse agonist project (AID 651615; in the data active = inhibition above about 33%); settings: Gal4-VP16 luciferase reporter cells, at 3.6 µM, active compounds read high
[9] = test system: transactivating tegument protein VP16 (Human herpesvirus 1); assay: compounds suppressing VP16-driven luciferase signal – cell-based, luminescence, single concentration, counter-screen for SRC2 inhibitor project (AID 652007; in the data active = inhibition above about 36%); settings: cell-based VP16 transactivation luciferase reporter, at 8.9 µM, active compounds read high
[10] = molecular target: Nuclear receptor coactivator 2 (Homo sapiens) (UniProt Q15596); assay: inhibition of GAL4-SRC2 driven luciferase expression – cell-based, luminescence, HEK293, triplicate, confirmation (AID 652008;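 active = mean inhibition above 46.5%, the solvent-only control mean plus 3 SD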;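 note: 0% = DMSO-treated cells and 100% = Gossypol at 36 µM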); settings: HEK293 GAL4-SRC2 luciferase reporter, at 8.9 µM, active compounds read high

Measured: inhibition

Chain of Nuclear receptor coactivator 1 (Homo sapiens) (Q15788 whole entry, looked up, the tested form may be a part): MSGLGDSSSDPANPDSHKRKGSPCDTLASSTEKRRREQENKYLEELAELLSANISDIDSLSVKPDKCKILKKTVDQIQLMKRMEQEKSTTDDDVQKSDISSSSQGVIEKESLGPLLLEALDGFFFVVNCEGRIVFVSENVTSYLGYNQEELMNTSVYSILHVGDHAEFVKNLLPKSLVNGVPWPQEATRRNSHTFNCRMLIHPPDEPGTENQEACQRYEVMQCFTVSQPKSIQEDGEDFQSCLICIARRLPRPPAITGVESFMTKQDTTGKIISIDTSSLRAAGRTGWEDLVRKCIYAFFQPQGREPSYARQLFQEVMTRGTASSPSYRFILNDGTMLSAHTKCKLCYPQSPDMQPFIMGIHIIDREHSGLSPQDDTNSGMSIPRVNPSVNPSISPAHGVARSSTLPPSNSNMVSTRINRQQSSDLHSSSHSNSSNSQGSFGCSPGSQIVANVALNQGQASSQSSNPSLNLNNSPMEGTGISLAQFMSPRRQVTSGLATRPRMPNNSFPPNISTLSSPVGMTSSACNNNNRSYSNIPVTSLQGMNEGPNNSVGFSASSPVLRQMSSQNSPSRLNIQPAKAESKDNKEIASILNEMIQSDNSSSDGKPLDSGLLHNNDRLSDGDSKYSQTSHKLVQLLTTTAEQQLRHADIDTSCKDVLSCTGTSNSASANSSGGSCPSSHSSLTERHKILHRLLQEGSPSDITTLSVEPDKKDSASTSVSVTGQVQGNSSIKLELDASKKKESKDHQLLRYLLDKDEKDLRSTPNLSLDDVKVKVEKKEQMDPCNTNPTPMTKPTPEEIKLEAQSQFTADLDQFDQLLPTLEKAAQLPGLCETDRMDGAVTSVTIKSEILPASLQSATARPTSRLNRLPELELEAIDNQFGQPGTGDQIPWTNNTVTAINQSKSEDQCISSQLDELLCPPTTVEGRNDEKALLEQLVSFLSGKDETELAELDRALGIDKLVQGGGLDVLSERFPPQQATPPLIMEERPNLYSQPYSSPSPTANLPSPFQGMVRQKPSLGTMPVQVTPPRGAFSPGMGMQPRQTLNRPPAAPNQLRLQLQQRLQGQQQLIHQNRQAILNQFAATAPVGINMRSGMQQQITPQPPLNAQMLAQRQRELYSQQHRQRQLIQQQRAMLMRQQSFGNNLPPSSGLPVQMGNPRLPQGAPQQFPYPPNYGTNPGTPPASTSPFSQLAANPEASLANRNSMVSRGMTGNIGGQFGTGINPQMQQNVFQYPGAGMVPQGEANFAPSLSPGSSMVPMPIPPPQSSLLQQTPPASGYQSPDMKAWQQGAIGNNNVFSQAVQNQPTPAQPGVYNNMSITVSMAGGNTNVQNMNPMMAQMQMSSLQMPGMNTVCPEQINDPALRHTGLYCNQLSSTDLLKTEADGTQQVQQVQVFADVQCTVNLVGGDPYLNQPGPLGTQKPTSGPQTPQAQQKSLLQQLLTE
Chain of Nuclear receptor coactivator 2 (Homo sapiens) (Q15596 whole entry, looked up, the tested form may be a part): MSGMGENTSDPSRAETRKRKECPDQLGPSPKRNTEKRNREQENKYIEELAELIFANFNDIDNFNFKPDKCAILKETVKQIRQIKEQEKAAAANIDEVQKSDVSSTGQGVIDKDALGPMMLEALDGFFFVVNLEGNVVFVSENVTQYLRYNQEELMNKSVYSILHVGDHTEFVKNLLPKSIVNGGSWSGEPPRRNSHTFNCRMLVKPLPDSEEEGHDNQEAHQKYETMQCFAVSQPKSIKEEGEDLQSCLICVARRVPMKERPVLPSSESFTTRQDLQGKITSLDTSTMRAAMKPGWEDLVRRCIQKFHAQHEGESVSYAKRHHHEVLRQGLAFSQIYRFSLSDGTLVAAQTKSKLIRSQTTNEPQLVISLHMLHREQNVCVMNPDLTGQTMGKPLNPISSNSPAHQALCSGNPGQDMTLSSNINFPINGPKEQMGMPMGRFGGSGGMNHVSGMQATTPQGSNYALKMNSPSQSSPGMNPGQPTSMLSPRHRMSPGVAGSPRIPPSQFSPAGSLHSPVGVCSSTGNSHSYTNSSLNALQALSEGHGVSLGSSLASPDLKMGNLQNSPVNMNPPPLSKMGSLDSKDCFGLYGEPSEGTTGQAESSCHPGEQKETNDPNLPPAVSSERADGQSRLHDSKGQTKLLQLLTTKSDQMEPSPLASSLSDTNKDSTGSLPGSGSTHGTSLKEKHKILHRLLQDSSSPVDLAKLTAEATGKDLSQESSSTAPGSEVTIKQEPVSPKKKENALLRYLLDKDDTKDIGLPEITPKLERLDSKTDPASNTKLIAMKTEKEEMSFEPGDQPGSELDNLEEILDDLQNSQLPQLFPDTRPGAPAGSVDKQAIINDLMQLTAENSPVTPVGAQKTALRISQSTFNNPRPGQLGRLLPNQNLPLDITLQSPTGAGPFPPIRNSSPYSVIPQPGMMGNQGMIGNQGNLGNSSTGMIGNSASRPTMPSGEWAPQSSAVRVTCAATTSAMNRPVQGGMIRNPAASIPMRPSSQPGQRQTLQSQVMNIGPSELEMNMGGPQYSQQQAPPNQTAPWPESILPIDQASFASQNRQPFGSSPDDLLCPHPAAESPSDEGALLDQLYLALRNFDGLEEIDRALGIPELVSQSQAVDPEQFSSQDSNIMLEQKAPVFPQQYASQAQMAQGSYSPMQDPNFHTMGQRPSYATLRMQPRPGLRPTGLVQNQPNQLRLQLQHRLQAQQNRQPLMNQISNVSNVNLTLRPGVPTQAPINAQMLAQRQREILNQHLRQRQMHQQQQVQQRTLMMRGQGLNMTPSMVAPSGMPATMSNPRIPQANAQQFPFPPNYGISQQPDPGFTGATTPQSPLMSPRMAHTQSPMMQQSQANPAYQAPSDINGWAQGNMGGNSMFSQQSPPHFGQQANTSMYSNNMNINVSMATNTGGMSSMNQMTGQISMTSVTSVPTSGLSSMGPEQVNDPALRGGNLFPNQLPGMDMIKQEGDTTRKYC
Chain of Steroidogenic factor 1 (Homo sapiens) (Q13285 whole entry, looked up, the tested form may be a part): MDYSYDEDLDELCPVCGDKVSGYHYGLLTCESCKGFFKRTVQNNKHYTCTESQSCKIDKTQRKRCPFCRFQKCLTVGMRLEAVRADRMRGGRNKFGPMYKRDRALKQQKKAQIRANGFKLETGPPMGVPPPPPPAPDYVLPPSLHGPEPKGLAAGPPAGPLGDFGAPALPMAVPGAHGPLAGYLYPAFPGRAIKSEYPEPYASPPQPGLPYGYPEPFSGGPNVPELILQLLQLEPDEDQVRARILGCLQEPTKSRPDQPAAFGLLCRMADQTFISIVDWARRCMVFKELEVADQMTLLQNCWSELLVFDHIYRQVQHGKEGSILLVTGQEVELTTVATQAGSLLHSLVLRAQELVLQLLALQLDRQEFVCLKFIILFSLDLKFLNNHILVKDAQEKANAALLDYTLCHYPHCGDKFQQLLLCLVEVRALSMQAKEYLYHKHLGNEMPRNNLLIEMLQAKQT
Chain of Nuclear receptor subfamily 5 group A member 2 (Homo sapiens) (O00482 whole entry, looked up): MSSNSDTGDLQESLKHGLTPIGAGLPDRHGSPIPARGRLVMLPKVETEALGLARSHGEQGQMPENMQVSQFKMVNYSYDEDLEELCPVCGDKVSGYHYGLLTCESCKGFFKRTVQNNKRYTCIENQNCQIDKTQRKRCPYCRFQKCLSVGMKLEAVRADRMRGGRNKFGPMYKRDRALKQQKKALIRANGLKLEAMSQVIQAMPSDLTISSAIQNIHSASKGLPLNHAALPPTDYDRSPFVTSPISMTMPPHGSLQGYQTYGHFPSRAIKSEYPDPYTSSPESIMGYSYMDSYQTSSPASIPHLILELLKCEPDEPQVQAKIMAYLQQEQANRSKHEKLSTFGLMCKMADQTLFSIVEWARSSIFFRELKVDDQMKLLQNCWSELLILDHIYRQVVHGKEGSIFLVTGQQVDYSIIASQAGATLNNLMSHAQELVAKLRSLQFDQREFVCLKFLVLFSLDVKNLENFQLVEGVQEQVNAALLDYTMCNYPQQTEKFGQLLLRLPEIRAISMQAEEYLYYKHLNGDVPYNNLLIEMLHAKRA

Cc1cc(C(=O)CSc2ccc(F)cc2)cc(C)c1OC(=S)N(C)C
inactive: [1] 41.6% | [3] 2.12% | [4] -8.86% | [5] -28.6% | [6] -65.3% | [7] -23.4% | [8] -17.3% | [9] 22.6%
active: [2] 43.6% | [10] 65.7%

Cc1[nH]c2ccccc2c(=O)c1C(=O)/C=C/c1ccccc1
active: [1] 76.1% | [2] 58% | [3] 73.7% | [4] 59.6% | [5] 76.2% | [6] 90.2% | [7] 82.9% | [8] 77.8% | [9] 39% | [10] 72.7%

COc1ccc2cc3c(N)nn(C(=O)Cc4c[nH]c5ccccc45)c3nc2c1
active: [1] 82.3% | [2] 66.2% | [3] 69% | [4] 63.9% | [5] 51.1% | [6] 64.7% | [7] 55.5% | [8] 83.3% | [10] 73.2%
inactive: [9] 31.8%

Cc1ccc(C(=O)N/N=C/c2c(O)ccc3ccccc23)cn1
inactive: [9] -4.97% | [10] 33.4%
active: [1] 65.9% | [2] 62.9% | [3] 58.7% | [4] 75.4% | [5] 84.8% | [6] 102% | [7] 89.9% | [8] 83.8%

O=c1c2ccccc2oc2cc(C#CC3(O)CCCCC3)ccc12
inactive: [1] 32.4% | [3] -2.8% | [4] -14.8% | [5] -28.9% | [6] -129% | [7] -33.5% | [8] -40.4% | [9] -4.85%
active: [2] 33.5% | [10] 48.9%

Cc1cc(C)c2sc(NNC(=O)c3ccc(S(=O)(=O)N4CCc5ccccc5C4)cc3)nc2c1
inactive: [9] -4.24% | [10] 29.3%
active: [1] 46.6% | [2] 41.1% | [3] 50% | [4] 46.6% | [5] 68.6% | [6] 89.6% | [7] 66.8% | [8] 66.6%

Cc1ccc(/C=C2\SC(=S)N(CCCC(=O)Nc3ccccn3)C2=O)cc1
active: [1] 49.1% | [2] 33.9% | [3] 55.7% | [4] 28.9% | [5] 57.5% | [6] 45.8% | [7] 64.2% | [8] 39.1% | [9] 58.3% | [10] 88.4%

CC(C)(C)NCC(=Cc1ccccc1)C(=O)c1ccccc1
active: [1] 50% | [2] 82.9% | [4] 87.5% | [5] 44.6% | [6] 84.1% | [7] 84.3% | [8] 89.1% | [9] 72.5% | [10] 71.1%
inactive: [3] -38.5%

O=C(CSCC(=O)Nc1ccccc1)N/N=C/c1c(O)ccc2ccccc12
active: [1] 49.3% | [2] 30.7% | [4] 33.4% | [5] 86% | [6] 102% | [7] 91.5% | [8] 82.9%
inactive: [3] 45.4% | [9] -14.6% | [10] 21.6%

COc1ccc(-n2ncc3c(N(C)C4CCCCC4)ncnc32)cc1
active: [1] 63.9% | [2] 53.6% | [4] 40.1% | [5] 30% | [9] 42.7% | [10] 80.3%
inactive: [3] 37.6% | [6] -23.3% | [7] 28.6% | [8] 20.2%

CCCC(=O)Nc1ccc(C(=O)N/N=C/c2ccc([N+](=O)[O-])o2)cc1
inactive: [9] 23.3%
active: [1] 88.8% | [2] 69.5% | [3] 74.8% | [4] 66.5% | [5] 86.9% | [6] 102% | [7] 95.1% | [8] 80.5% | [10] 53.8%

NC(=O)c1cc2ccncc2c2ccccc12
active: [1] 80.3% | [2] 64.8% | [3] 78.5% | [4] 59.3% | [5] 42.8% | [6] 62.1% | [7] 58.1% | [8] 77.2% | [10] 68.9%
inactive: [9] 20.5%

CC(C)(C)c1ccc(C(=O)O/N=C(\N)c2ccccn2)cc1
active: [1] 85.4% | [2] 77.2% | [3] 64.9% | [4] 67.5% | [5] 61.1% | [6] 45.8% | [7] 58.5% | [8] 62.5% | [9] 83.1% | [10] 94.4%

O=C(N/N=C/c1c(O)ccc2ccccc12)c1cccnc1
active: [1] 71.2% | [2] 81.2% | [3] 73.1% | [4] 80% | [5] 88.5% | [6] 102% | [7] 89.4% | [8] 86.1%
inactive: [9] 5.29% | [10] 20.7%

O=C(CN1C(=O)c2ccccc2S1(=O)=O)c1ccc(Cl)cc1Cl
active: [1] 65.8% | [2] 71.5% | [4] 62.5% | [5] 67.9% | [6] 55.3% | [7] 73% | [8] 57.4% | [9] 81.2% | [10] 83.7%
inactive: [3] 8.08%

Cc1cc(C)c2c(N)c(C(=O)Nc3ncc(C)s3)sc2n1
active: [1] 49.7% | [2] 34.4% | [5] 36.9% | [7] 55.7% | [9] 55.6% | [10] 77.2%
inactive: [3] -42.2% | [4] 24.3% | [6] 14.3% | [8] 4.69%

CCOc1cc(CNc2ccc3c(c2)OCCO3)cc(Br)c1OC
inactive: [3] -15.9% | [4] -7.96% | [6] -55.6% | [7] 23.8% | [8] -1.87% | [9] 1.28%
active: [1] 50.5% | [2] 29.5% | [5] 39.5% | [10] 48.8%

Cc1cc(C2=NNC(=NC3CC3)SC2)c(C)n1-c1ccccc1F
active: [1] 84.8% | [2] 88.3% | [3] 78.7% | [4] 80.7% | [5] 92% | [6] 79.6% | [7] 91.1% | [8] 79.1% | [9] 93.6% | [10] 97%

CC1CCC(C(C)C)C(OC(=O)Cn2c(-c3ccccc3)[n+](C)c3ccccc32)C1 (stereo not given)
inactive: [10] 30.4%
active: [1] 74.8% and 54.2% | [2] 76.2% and 68% | [3] 55.1% and 49.6% | [4] 75.8% and 65.7% | [5] 54% | [6] 108% | [7] 83.8% | [8] 94.5% | [9] 49.1%

Cc1ccccc1C(=O)N1CCN(c2ccc(NC(=O)c3ccc4c(c3)OCO4)cc2)CC1
active: [1] 55.4% | [2] 72.5% | [3] 60.7% | [4] 72.9% | [5] 60.1% | [6] 75.1% | [7] 76.1% | [8] 80.7%
inactive: [9] 10.2% | [10] 27.1%

O=C(CCCN1C(=O)/C(=C/c2ccccc2Cl)SC1=S)NNC(=O)c1ccccc1Cl
active: [1] 58% | [2] 31.3% | [4] 40.9% | [5] 54.6% | [6] 55.1% | [7] 46.8% | [8] 45% | [9] 80.7% | [10] 87.5%
inactive: [3] 40%

CC(=O)Nc1ccc(SCC(=O)c2cc(C)n(-c3ccccc3F)c2C)cc1
inactive: [1] 41% | [2] 9.76% | [3] -10.3% | [4] -5.83% | [5] -29.9% | [6] -14.4% | [7] -11.8% | [8] -26% | [9] -6.67% | [10] 38%

CC1CCC(C(C)C)C(OC(=O)Cn2c(-c3ccc(F)cc3)[n+](C)c3ccccc32)C1 (stereo not given)
active: [1] 69.1% | [2] 45.8% | [4] 38.6% | [6] 108% | [7] 59.9% | [8] 93.7%
inactive: [3] 25.4% | [5] 23.7% | [9] 26.2% | [10] 34.6%

Cc1ccc(C(=O)Nc2sc(C)c(-c3ccccc3)c2C(N)=O)cc1[N+](=O)[O-]
active: [1] 64% | [2] 50% | [5] 47.7% | [9] 71.9% | [10] 74.1%
inactive: [3] 29.8% | [4] 22.4% | [6] -41.3% | [7] 38.9% | [8] 10.9%

COc1ccc(CNC(=O)c2cccc3c(-c4cccc(C(N)=O)c4)coc23)cc1OC
active: [2] 52% | [4] 50.2% | [5] 62.9% | [6] 69.7% | [7] 68.7% | [8] 73.6%
inactive: [1] 30.4% | [3] 3.09% | [9] 34.4% | [10] 37.8%

CC(C)c1ccc(/C=C(\c2nc3ccccc3[nH]2)S(=O)(=O)c2ccccc2)cc1
active: [1] 54.2% | [2] 39.6% | [5] 33.9% | [6] 54.6% | [7] 54.7% | [8] 46.6% | [9] 36.6% | [10] 49.3%
inactive: [3] -0.35% | [4] 24.9%

O=C(COC(=O)c1ccc[nH]c1=O)Nc1ccc(N2CCCCC2)cc1
active: [1] 54.4% | [5] 42.1% | [6] 55% | [9] 45.1% | [10] 90.5%
inactive: [2] 20.8% | [3] 42.2% | [4] 5.72% | [7] 41% | [8] 6.65%

CC(C)(C)C(=O)/C(=C/c1ccncc1)n1cncn1
active: [1] 69.2% | [2] 55.3% | [3] 59.9% | [4] 48% | [5] 35.2% | [6] 42.6% | [7] 46.5% | [8] 69.2% | [9] 39.9% | [10] 63.3%

CCN(CC)c1ccc(C(=C2C=CC(=[N+](CC)CC)C=C2)c2ccccc2)cc1
inactive: [3] -95%
active: [1] 95.5% | [2] 95.9% | [4] 94.3% | [5] 97.7% | [6] 109% | [7] 99.1% | [8] 98.7% | [9] 98.3% | [10] 99.5%

O=C1N(c2ccccc2)C[C@@H]2C[C@@H](c3cc4ccccc4o3)N3CCC[C@@]123
inactive: [10] 43.3%
active: [1] 95.3% | [2] 96.3% | [3] 74.5% | [4] 94.7% | [5] 90.4% | [6] 109% | [7] 98% | [8] 98.4% | [9] 47.8%

CC(C)(C)c1ccc(C(=O)N2CCCCCC2=O)cc1
inactive: [3] 35.8%
active: [1] 58% | [2] 41% | [4] 33.1% | [5] 45.6% | [6] 62.1% | [7] 56.1% | [8] 56.4% | [9] 63.6% | [10] 89.2%
